Experimental data taken from PubChem BioAssay (Tox21).
Results filed as inconclusive are left out. Values without a mark were called inactive. Calls follow the shape of the dose curve; as a rule, active = well fitted inhibition curve with a large enough effect in the repeat runs; inconclusive = weak or mixed curves; inactive = no such curve, though single readings can be large or run the other way.

Assay: qHTS assay to identify small molecule antagonists of the thyroid receptor (TR) signaling pathway (AID 743065); also: nearly all actives have a fitted effect of over 55% in size
Settings: GH3.TRE-Luc, T3-stimulated luciferase inhibition, 23.5 h; series mostly up to 70.3 µM; activity, negative = inhibition: at the top concentration
Text: U.S. Tox21 Program National Center for Advancing Translational Sciences [NCATS] NIH Chemical Genomics Center [NCGC] U.S. Environmental Protection Agency [EPA] National Institutes of Environmental Health Sciences [NIEHS] National Toxicology Program [NTP] U.S. Food and Drug Administration [FDA] Tox21 Assay Overview: Thyroid receptor (TR), a nuclear hormone receptor, plays an important role in development, proliferation, differentiation, metabolism, brain function, and cardiovascular system. […] To profile the Tox21 10K compound library in TR signaling, a cell-based GH3-TRE-Luc assay (GH3.TRE-Luc cell line, developed by the laboratory of Dr. Albertinka J. Murk, Wageningen University) was used to measure the inhibition of TR. GH3 (rat pituitary tumor) cells stably expressing a TR activity sensor consisting of two TR response elements and a luciferase reporter gene.
Tox21 Assay Protocol Summary: GH3.TRE-Luc cells were dispensed at 1500 cells/4 uL/well into 1536-well white solid bottom plates using a Multidrop Combi dispenser (Thermo Fisher Scientific Inc., Waltham, MA). After the assay plates were incubated at 37 C for 4 hours, 23 nL of library compound or DMSO controls was transferred to the assay plates by a pintool station (Kalypsys, San Diego, CA), followed by addition of 1 ul of T3 (1 nM, final concentration in the wells) to stimulate TR transactivation. The assay plates were incubated at 37 C for 23.5 h, and then 1 uL of CellTiter-Fluor reagent (Promega, Madision, WI) of measuring cytotoxicity was added to each well using a Bioraptr Flying Reagent Dispenser (FRD) workstation (Beckman Coulter, Indianapolis, IN, USA). The plates were incubated at 37 C and 5% CO2 for additional 30 min, and fluorescence intensity was measured by a ViewLux plate reader (PerkinElmer, Shelton, CT). For measuring luciferase reporter gene activity, 4 uL of ONE-Glo Luciferase Assay reagent (Promega) was added to each well using a Bioraptr FRD (Beckman Coulter), followed by 30 min incubation at room temperature. The luminescence intensity of plates was recorded by a ViewLux plate reader (PerkinElmer, Shelton, CT).
% is scaled to controls: 0 for no effect and ±100 for the full control effect.

Structure (SMILES)	activity, negative = inhibition
CCC(CO)CO	16.9%
O=P(O)(O)OCC(O)CO (stereo not given)	10%
CCC(C)(C)C1CCC(=O)CC1	4.88%
CC(=O)OCC(=O)[C@@]1(O)[C@H](OC(C)=O)C[C@H]2[C@@H]3CCC4=CC(=O)C=C[C@]4(C)[C@@]3(F)[C@@H](O)C[C@@]21C	-1.83%
Nc1cc(S(=O)(=O)O)ccc1S(=O)(=O)O	3.93%
O=S1(=O)CCCC1	-9.31% [at 95 µM]
CC1CCC(C(C)(C)S)C(=O)C1 (stereo not given)	0.537%
CCCCOC(=O)C(=O)OCCCC	0.472%
CC(C)COC(=O)CCCCC(=O)OCC(C)C	-1.46%
Cc1ccccc1OCC1CO1 (stereo not given)	-5.71% [at 95 µM]
CC(C)=CC(C)(C)C	7.45%
CCC(C)N (stereo not given)	13.9%
CNC(=O)NC	12.7% [at 95 µM]
CC(=O)/C=C/c1ccco1	-0.281% [at 95 µM]
CO/N=C(/C(=O)N[C@@H]1C(=O)N2C(C(=O)O)=C(Cn3nnc(C)n3)CS[C@H]12)c1csc(N)n1	6.7%
CC(C)CCCCCCOC(=O)C1CCCCC1C(=O)OCCCCCCC(C)C (stereo not given)	-2.75%
CC(C)COC(=O)/C=C/c1ccccc1	-9.86%
CCOC(=O)CC#N	13.6%
CCOC(=O)CCCCCCCCC(=O)OCC	-2.03%
Cc1cccc(NC(=S)N(C)C)c1	2.29%

Structure (SMILES)	activity, negative = inhibition
CN(C1CCCCC1)S(=O)(=O)c1ccccc1N	14.6%
CC(C)CCCC(C)CC=O (stereo not given)	-7.73%
CCC1COC(=O)O1 (stereo not given)	-0.538%
CC(Cl)COP(=O)(OCC(C)Cl)OCC(C)Cl (stereo not given)	-20%
Nc1cc(C(=O)O)ccc1Cl	-0.346%
CN=C(NC#N)NCCSCc1csc(N=C(N)N)n1	-0.506%
Cc1nc2ccccc2c(=O)o1	-23% [at 95 µM]
C=C(C)C(=O)OCCCCCCOC(=O)C(=C)C	-17.1%
Nc1cc(Cl)cc(S(=O)(=O)O)c1O	-1.3% [at 95 µM]
CCCCCCCCCCCCC1CO1 (stereo not given)	-0.0529%
CC1=NN(c2ccc(S(=O)(=O)O)cc2)C(=O)C1N=Nc1ccccc1 (stereo not given)	0.0655%
C1CCN2C[C@@H]3C[C@@H](CN4CCCC[C@@H]34)[C@H]2C1	5.05% [at 32.5 µM]
CC(=O)Nc1ncc([N+](=O)[O-])s1	8.07%
C=C(C)C(=O)OC	3.58%
OCCCCCCCl	11.5% [at 95 µM]
O=C(O)C(=O)Nc1cccc(-c2nn[nH]n2)c1	4.41%
NS(=O)(=O)c1ccc(Cl)c(S(N)(=O)=O)c1	0.514%
O=C(c1ccc2c(c1)C(=O)OC2=O)c1ccc2c(c1)C(=O)OC2=O	0%
CC(=O)N(CC(O)CO)c1c(I)c(C(=O)NCC(O)CO)c(I)c(C(=O)NCC(O)CO)c1I (stereo not given)	0.329%
C1=CCC(c2ccccc2)CC1 (stereo not given)	-0.0994%
